# Laboratory results reported in PubChem BioAssay AID720541 (National Center for Advancing Translational Sciences (NCATS), 2013).
# Among all 1,300 compounds or so, about 420 (32%) were called active. Not shown: some 32% with an inconclusive outcome. The call rests on the fitted dose curve; in most records, active means well fitted inhibition curve with a large enough effect; inconclusive means small, poorly fitted or top-dose-only effect; inactive means no such curve, though single readings can be large or run the other way. This is one part of the list.
# Biological target: C-terminal-binding protein 1 (Homo sapiens) (UniProt Q13363)
# Assay: qHTS for Inhibitors of the Phosphatase Activity of Eya2: Carboxyl-terminal binding protein (CtBP) Counterscreen for Cherry-picked Compounds; further: nearly all actives have a fitted effect of over 65% in size
# Conditions: purified protein-protein binding, AlphaScreen, 3 h; series mostly up to 46.1 µM; activity change, negative = inhibition: at the top concentration
# Summary of the method: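 AlphaScreen using 25 nM GST-E1A with 25 nM CtBP-6xHIS; compounds at 2.5 nM–46 uM final, 2 h at room temperature, then donor/acceptor beads (20 ug/mL) for 1 h in the dark. Signal normalized to E1A peptide inhibitor (maximum inhibition) and DMSO.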
# On the % scale 0 is the no-effect control and ±100 the full control effect; potency means the concentration at half of the fitted maximal effect.
Structure (SMILES),"activity change, negative = inhibition",Potency
Cc1cc(/C=C2\C=Cc3ccccc32)ccc1N(C)C,–,8.49 µM (active)
O=C(COC(=O)c1n[nH]c(=O)c2ccccc12)Nc1cccc(S(=O)(=O)N2CCOCC2)c1,-14% (inactive),–
CCOc1ccc(NC(=O)COc2cccc3cccnc23)cc1S(=O)(=O)N1CCCC1,–,16.9 µM (active)
O=C(NCCC1=CCCCC1)c1[nH]c(C(F)(F)F)nc1-c1ccccc1,-26.7% (inactive),–
O=C(CN1C(=O)c2ccccc2C1=O)Nc1nc(-c2cccc([N+](=O)[O-])c2)cs1,2.24% (inactive),–
Cc1nc(-n2[nH]c3c(c2=O)CCCC3)[nH]c(=O)c1Cc1ccccc1,–,13.5 µM (active)
CCOc1ccc(NC(=O)C2CC(=O)N(CCc3ccc(OC)c(OC)c3)C2)cc1OCC (stereo not drawn),–,19 µM (active)
CCOc1ccc(Nc2cc3n(c(=O)n2)CCc2cc(OC)c(OC)cc2-3)cc1,–,5.36 µM (active)
CN(C)c1ccc(/C=C/C=C2/C=Cc3ccccc32)cc1,–,5.36 µM (active)
Cc1c(CCO)c(=O)n(-c2ccccc2)n1S(=O)(=O)c1c(Cl)cc(Cl)cc1Cl,-25.3% (inactive),–
N#C/C(=C\c1ccc(OC(=O)c2ccc(Cl)s2)cc1)c1nc2ccccc2[nH]1,8.82% (inactive),–
C#Cc1cccc(NC(=O)CSc2nnc(-c3ccc(C(F)(F)F)cn3)o2)c1,–,15.1 µM (active)
Cc1ccc(C(=O)ON=C2CCN(c3ccc([N+](=O)[O-])cc3)CC2)cc1,-16.2% (inactive),–
CS(=O)(=O)c1ccc(-c2nnc(NC(=O)C3=COCCO3)o2)cc1,-24.7% (inactive),–
COc1ccc(N2CCN(C(=O)Cc3ccc(Cl)cc3)CC2)cc1,-20.1% (inactive),–
C[C@H](CCC(=O)NCC(=O)O)[C@H]1CC[C@H]2[C@@H]3[C@H](O)C[C@@H]4C[C@H](O)CC[C@]4(C)[C@H]3C[C@H](O)[C@]12C,2.71% (inactive),–
O=C(CC(=O)c1c(F)cccc1Cl)c1ccccc1O,-17.1% (inactive),–
CN(C)c1ccc(/C=C/c2ccnc3ccc(-c4ccccc4)cc23)cc1,–,12 µM (active)
Cc1ccccc1OCCn1cc(C(=S)N2CCN(C)CC2)c2ccccc21,–,15.1 µM (active)
O=C(O)c1ccc(Nc2cnc3ccccc3n2)cc1,-13.9% (inactive),–
O=C(Oc1cncc(Cl)c1)c1sccc1Cl,-9.79% (inactive),–

Structure (SMILES),"activity change, negative = inhibition",Potency
CSc1nc(NCCOCCO)c2sc3nc(-c4ccco4)c4c(c3c2n1)CCC4,–,5.36 µM (active)
COc1ccc(-n2c(CN3CCN(c4ccccc4OC)CC3)nc3ccc([N+](=O)[O-])cc3c2=O)c(OC)c1,-17% (inactive),–
Clc1ccc(-c2ccc(CNCc3ccccn3)o2)cc1,–,12 µM (active)
CN(C)c1ccc(/C=C2\C(=O)/C(=C/c3ccc(N(C)C)cc3)c3ccccc32)cc1,–,5.36 µM (active)
COc1cc(N(C(C)=O)c2ccc(O)c(C(=O)O)c2)c2ncccc2c1,–,8.49 µM (active)
Cc1cccc(NC(=O)COC(=O)c2cccc3c2C(=O)c2ccccc2C3=O)c1C,-11.7% (inactive),–
Cc1ccc(CNC(=O)C2CCN(S(=O)(=O)c3ccc4nc5c(c(C(=O)O)c4c3)CC(C)CC5)CC2)cc1 (stereo not drawn),–,10.7 µM (active)
COc1ccc(F)cc1-c1cc(NC=O)c2ncc(-c3cccc(C(F)(F)F)c3)n2c1,-11.4% (inactive),–
Cc1cnc(C(=O)Nc2ccccc2-c2ccc(C)o2)cn1,-9.79% (inactive),–
COc1cccc(C2c3[nH]c4ccccc4c3CCN2Cc2cnn(C)c2)c1 (stereo not drawn),-26.5% (inactive),–
O=C(NC1CCCCC1)N1CCN(C2CCCCC2)CC1,9.26% (inactive),–
CC(=O)Nc1ccc(S(=O)(=O)NCc2ccc3[nH]c(C)cc3c2)cc1,-27.3% (inactive),–
O=C(O)CSCc1nc2cccnc2n1C1CCCCC1,-5.89% (inactive),–
Cc1csc(NC(=O)CSc2ccc(-c3ccccn3)nn2)n1,–,4.26 µM (active)
COC(=O)c1ccc(NC(=O)c2ccc3c(c2)C(=O)N(Cc2cccnc2)C3=O)cc1,0.063% (inactive),–
CC1CCCCC1NC(=O)COC(=O)c1c2c(nc3ccccc13)/C(=C\c1ccco1)CC2 (stereo not drawn),-25.9% (inactive),–
O=C(O)c1cc(-c2ccc(/C=C3\NC(=O)N(c4ccc(Cl)cc4)C3=O)o2)ccc1Cl,–,8.49 µM (active)
O=C(C[n+]1ccccc1)c1ccc(O)c(O)c1,-8.91% (inactive),–
Fc1ccc(-c2ccc(CNCc3ccccn3)o2)cc1,–,15.1 µM (active)
CCn1c(SCC(=O)N2CCN(c3ccccc3)CC2)nc2c(c1=O)SC(C)C2 (stereo not drawn),-14.2% (inactive),–
CCN1C(=O)/C(=C2/C=Cc3ccccc3N2CC)SC1=S,–,4.26 µM (active)

Structure (SMILES),"activity change, negative = inhibition",Potency
Cc1cc(NS(=O)(=O)c2ccc(NC(=O)c3cc4c(=O)n5ccccc5nc4s3)cc2)nc(C)n1,–,6.75 µM (active)
COc1ccccc1Nc1nc(-c2ccc3c(c2)NC(=O)CO3)cs1,7.27% (inactive),–
CCOc1ccc(S(=O)(=O)N2CCN(C)CC2)cc1NC(=O)c1ccccc1F,–,7.57 µM (active)
O=C1c2ccccc2C(=O)c2c(Nc3ccc(CCO)cc3)ccc(O)c21,–,6.01 µM (active)
CCCC[C@@]1(C2CCCC2)Cc2cc(OCC(=O)O)c(Cl)c(Cl)c2C1=O,-17.1% (inactive),–
COc1ccc(OC)c(NC(=O)CSc2nc(-c3ccccc3)cc(=O)[nH]2)c1,-21.4% (inactive),–
Cc1csc(NC(=O)CSc2sc3c(O)cc(=O)[nH]c3c2C#N)n1,–,12 µM (active)
Cc1cccc(Nc2nnc(SCC(=O)NCC3CCCO3)s2)c1 (stereo not drawn),–,15.1 µM (active)
Cn1c(=O)c2cc(S(=O)(=O)Nc3cccc(F)c3)ccc2n(C)c1=O,-14.5% (inactive),–
O=C(c1cccc(S(=O)(=O)Nc2ccccc2Cl)c1)N1CCN(c2ccccc2O)CC1,–,15.1 µM (active)
CN(C)c1ccc(Sc2ccc3nc(N)nc(N)c3c2)cc1,–,6.75 µM (active)
CCC(C)C(CO)NC(=O)/C=C/[C@H]1O[C@@H](n2cnc3c(NC(=O)c4ccccc4)ncnc32)[C@H](O)[C@@H]1O (stereo partly drawn),2.64% (inactive),–
COc1ccc(C(=O)CC(=O)Nc2ccc([N+](=O)[O-])cc2)cc1,-3.78% (inactive),–
O=S(c1cc(Cl)cc(Cl)c1O)c1cc(Cl)cc(Cl)c1O,–,3.38 µM (active)
O=C(CNC(=O)c1cccs1)OCC(=O)c1ccc(Cl)cc1,9.32% (inactive),–
Cc1cccc(NC(=S)NC(=O)c2ccco2)n1,–,10.7 µM (active)
O=C(O)c1c(C(=O)N2N=C3/C(=C/c4ccccc4)CCCC3C2c2ccccc2)cccc1[N+](=O)[O-] (stereo not drawn),-5.07% (inactive),–
Cc1ccc(S(=O)(=O)N2CCOCC2)cc1NC(=O)CSc1nnc2cc(C)c3ccccc3n12,–,13.5 µM (active)
Cc1cc(C)c2c(n1)sc1c(O)cc(=O)[nH]c12,-12.6% (inactive),–
COc1ccc(Br)cc1CNC(=O)c1ccc2c(c1)N(C)CCS2,-24.5% (inactive),–
Cc1ccc(C(O)c2ncc(-c3ccc4ccccc4c3)[nH]2)cc1F (stereo not drawn),-28.8% (inactive),–
